Only some compounds are listed: those with a hit (about 11% of all), similar ones and a draw of the others.
L3MBTL1 block – inhibitors of human L3MBTL1 | AlphaScreen L3MBTL1–H3K9me1 peptide binding | Q9Y468 | Potency, µM (highest dose often 57.1 µM), without a hit: at the highest dose activity, negative = inhibition, hits mostly inhibitors | AID 485360 | 230,000 compounds, 0.66% hits; also: % is scaled to controls: 0 for no effect and ±100 for the full control effect; nearly all actives have a fitted effect of over 60% in size
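First, the protein-peptide complex forms for 30 min at room temperature (L3MBTL1 50 nM, biotinylated H3K9me1 peptide 75 nM). Next, compounds are pin-transferred and incubated 30 min. Finally, AlphaScreen beads are added and read after 30 min.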
JMJD2A Tudor inh – inhibitors of human JMJD2A Tudor domain. Potency, µM (doses to about 114 µM), without a hit: at the top dose activity change, negative = inhibition, actives largely listed as inhibitors. O75164. AlphaScreen JMJD2A-Tudor / H3K4me3 peptide binding. 390,000 compounds, 4.4% hits. AID 504339; also: % is scaled to controls: 0 for no effect and ±100 for the full control effect; nearly all actives have a fitted effect of over 50% in size
BAZ2B block – inhibitors of human BAZ2B bromodomain; Q9UIF8; AlphaScreen BAZ2B-H3K14Ac peptide displacement; Potency, µM (top dose mostly 114 µM), without a hit: top-dose activity change, negative = inhibition, most hits filed as inhibitors; 360,000 compounds, 4.4% hits; AID 504333; also: % is scaled to controls: 0 for no effect and ±100 for the full control effect; nearly all actives have a fitted effect of over 60% in size
Target sequence (Q9UIF8 whole entry, looked up): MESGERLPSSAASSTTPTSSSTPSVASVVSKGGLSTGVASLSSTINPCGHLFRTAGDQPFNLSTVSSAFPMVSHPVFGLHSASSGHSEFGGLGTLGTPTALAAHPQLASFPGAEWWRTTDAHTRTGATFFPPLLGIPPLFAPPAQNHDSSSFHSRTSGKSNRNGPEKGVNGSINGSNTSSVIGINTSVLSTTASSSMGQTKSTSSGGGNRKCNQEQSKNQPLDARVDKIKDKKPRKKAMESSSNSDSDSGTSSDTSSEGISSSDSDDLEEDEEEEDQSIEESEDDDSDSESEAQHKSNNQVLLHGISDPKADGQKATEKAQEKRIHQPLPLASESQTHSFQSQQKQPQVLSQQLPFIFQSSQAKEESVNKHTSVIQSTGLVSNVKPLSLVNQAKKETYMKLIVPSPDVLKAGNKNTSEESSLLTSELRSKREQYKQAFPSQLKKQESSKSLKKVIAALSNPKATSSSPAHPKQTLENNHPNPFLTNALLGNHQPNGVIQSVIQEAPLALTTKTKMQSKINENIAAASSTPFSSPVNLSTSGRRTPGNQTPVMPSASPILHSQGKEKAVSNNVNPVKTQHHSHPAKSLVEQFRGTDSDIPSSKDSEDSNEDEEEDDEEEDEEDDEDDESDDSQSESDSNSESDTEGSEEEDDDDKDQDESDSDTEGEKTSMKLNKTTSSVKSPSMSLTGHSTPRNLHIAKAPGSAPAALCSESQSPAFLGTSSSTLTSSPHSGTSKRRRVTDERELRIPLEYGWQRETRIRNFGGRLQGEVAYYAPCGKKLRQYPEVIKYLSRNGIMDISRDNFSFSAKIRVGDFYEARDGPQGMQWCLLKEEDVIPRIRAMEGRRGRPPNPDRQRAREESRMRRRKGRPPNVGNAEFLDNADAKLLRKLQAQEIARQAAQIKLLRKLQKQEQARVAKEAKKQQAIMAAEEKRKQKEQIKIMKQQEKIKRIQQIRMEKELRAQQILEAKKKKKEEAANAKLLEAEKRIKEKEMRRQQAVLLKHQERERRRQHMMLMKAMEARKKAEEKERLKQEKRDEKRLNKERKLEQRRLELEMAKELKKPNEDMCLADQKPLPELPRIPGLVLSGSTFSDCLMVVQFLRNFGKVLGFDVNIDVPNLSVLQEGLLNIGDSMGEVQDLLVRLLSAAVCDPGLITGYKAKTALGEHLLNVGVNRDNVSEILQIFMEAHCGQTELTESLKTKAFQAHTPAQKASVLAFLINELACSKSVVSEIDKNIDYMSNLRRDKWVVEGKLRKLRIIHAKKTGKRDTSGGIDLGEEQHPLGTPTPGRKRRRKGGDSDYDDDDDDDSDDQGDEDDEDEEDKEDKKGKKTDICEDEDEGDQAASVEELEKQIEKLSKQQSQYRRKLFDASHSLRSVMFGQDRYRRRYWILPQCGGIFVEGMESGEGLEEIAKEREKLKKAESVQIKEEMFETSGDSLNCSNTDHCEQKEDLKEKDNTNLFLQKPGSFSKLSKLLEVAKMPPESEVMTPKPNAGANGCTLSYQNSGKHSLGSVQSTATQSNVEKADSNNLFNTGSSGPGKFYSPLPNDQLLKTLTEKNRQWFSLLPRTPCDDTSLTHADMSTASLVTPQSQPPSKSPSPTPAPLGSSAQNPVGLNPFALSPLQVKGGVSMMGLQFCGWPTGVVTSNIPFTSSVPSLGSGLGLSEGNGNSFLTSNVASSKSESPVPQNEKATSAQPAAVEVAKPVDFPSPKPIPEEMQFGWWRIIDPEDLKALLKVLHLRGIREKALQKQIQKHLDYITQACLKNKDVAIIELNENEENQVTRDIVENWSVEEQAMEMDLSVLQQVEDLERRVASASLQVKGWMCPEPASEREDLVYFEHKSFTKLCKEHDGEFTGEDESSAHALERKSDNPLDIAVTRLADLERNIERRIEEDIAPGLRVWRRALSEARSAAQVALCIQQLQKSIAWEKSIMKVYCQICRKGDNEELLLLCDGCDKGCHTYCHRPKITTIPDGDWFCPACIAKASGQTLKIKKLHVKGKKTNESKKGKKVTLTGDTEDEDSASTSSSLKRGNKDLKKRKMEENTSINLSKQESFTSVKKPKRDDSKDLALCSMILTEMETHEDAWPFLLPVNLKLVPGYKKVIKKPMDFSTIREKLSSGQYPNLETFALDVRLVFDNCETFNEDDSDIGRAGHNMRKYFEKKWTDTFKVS
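Protein-peptide AlphaScreen: BAZ2B 50 nM, b-H3K14Ac 50 nM, 1x PBS pH 7.4 + 0.01% Tween-20. Preincubation 30 min RT; cpd 30 min RT (top 110 uM); beads 20 min RT, light-protected.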
G9a inh – blocks human histone lysine methyltransferase G9a. Q96KQ7. AID 504332. G9a H3K9 monomethylation, AlphaScreen, 2 h. Potency, µM (top dose mostly 102 µM), inactives show top-dose activity, negative = inhibition, actives largely listed as inhibitors. 350,000 compounds, 8.8% hits; also: % is scaled to controls: 0 for no effect and ±100 for the full control effect; nearly all actives have a fitted effect of over 75% in size
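Methyltransferase reactions run at room temperature for 2 h (20 nM enzyme, 500 nM biotin-H3K9 peptide, 20 uM SAM) after a 15 min compound preincubation; product detected by AlphaScreen beads and anti-H3K9me1 antibody.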
HP1b binding inh – blocks HP1-beta chromodomain binding to methylated histone tails | P83916 | AlphaScreen HP1-beta / biotin-H3K9me3 peptide binding | Potency, µM (highest dose often 114 µM), inactives show at the top dose activity change, negative = inhibition, actives largely listed as inhibitors | 390,000 compounds, 0.56% hits; also: nearly all actives have a fitted effect of over 70% in size
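Compound inhibition of the preformed complex between 50 nM HP1-beta and 50 nM biotinylated H3K9me3 peptide was read by AlphaScreen. Buffer was PBS pH 7.4 with 0.01% Tween-20. Incubations ran 30 min at room temperature, with 10 ug/mL donor/acceptor beads.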
Active calls of the source: *; ? = inconclusive; / = no result shown; ! = a repeat was not active; [ ] = remark or other dose. Calls follow the shape of the dose curve; as a rule, active = well fitted inhibition curve with a large enough effect; inconclusive = small, poorly fitted or top-dose-only effect; inactive = no such curve, though single readings can be large or run the other way. Potency is read from the fitted curve at half-maximal effect.

SMILES | L3MBTL1 block | JMJD2A Tudor inh | BAZ2B block | G9a inh | HP1b binding inh
CSc1nsc(/C=C/Nc2ccc(C)cc2)c1C#N | / | -26% | ? | 2.2µM* | 15%
Cc1cc(-c2csc(NC(=O)c3cc4ccccc4o3)n2)c(C)n1C | ? | -21% | -2% | -12%[59 µM] | -4%
Cc1cc(C)nc(SCNC(=O)c2ccc(Cl)cc2)n1 | / | ? | -10% | 50µM* | 41%
O=C(O)c1cc2c(ccc3ccccc32)oc1=O | / | / | -2% | ? | /
COc1cccc(NC(=O)CN(C)CC(=O)Nc2ccccc2-c2ccccc2)c1 | -3% | 22µM* | 79µM* | 14µM* | ?
COc1ccc(NC(=O)C2CCCCN2N)cc1OC (stereo not given) | -4% | -18%[11.4 µM] | 9% | ? | -11%
COc1ccc(CN2CCC(Cc3ccccc3)CC2)cc1OC | -5% | 20µM* | ? | 50µM* | ?
O=C(CSc1nnc(CNC(=O)c2ccco2)o1)Nc1ccccc1F | / | -14% | -11% | 25µM* | -9%
CCOC(=O)c1c(C)n(C)c2cc([N+](=O)[O-])c(O)c([N+](=O)[O-])c12 | -12% | ? | ? | -45% | -16%
CCc1ccc(CCC(=O)Nc2nc(CC(C)=O)ns2)o1 | -7% | ? | -10% | 71µM* | 11%
COc1ccc(CC(=O)Nc2ccc(N(C)C)c3ccccc23)cc1 | -7% | -20% | ? | 18% | 28%
CCCCn1cc(S(=O)(=O)c2ccccc2)c(=O)c2cc(F)c(N3CCC(C)CC3)cc21 | / | -13% | 5% | 12%[59 µM] | 29%
O=S(=O)(Nc1cccc(Cl)c1)c1ccc2[nH]c3c(c2c1)CCCCCC3 | / | ? | ? | -9%[59 µM] | -4%[57 µM]
Cc1ccc2[nH]c(CSc3nnc(NC(=O)COc4ccccc4)s3)cc(=O)c2c1 | / | -12% | 5% | -25%[59 µM] | 25%[57 µM]
CC(C)(C)c1cc(CN(CCO)CCO)c(O)c(C(C)(C)C)c1 | -2% | -31% | -18% | / | 33%
Cc1ccc(C(=O)NCCc2ccc(S(N)(=O)=O)cc2)cc1-n1cnc2cccnc21 | / | 6% | -21% | ? | 32%
CN1CCCC[C@@H]1CCN1c2ccccc2Sc2ccc(S(C)=O)cc21 (stereo not given in full) | / | / | / | 7.9µM*! | /
O=C(COC(=O)COc1ccccc1)Nc1ncc([N+](=O)[O-])s1 | -6% | 79µM* | -36% | ? | -29%
Cc1ccc(NC(=O)CSc2nncn2C)c(C)c1 | / | -9% | 2% | 4%[59 µM] | 28%
CCCCn1c(SCC(=O)N2CCN(c3ccccc3)CC2)nc2ccsc2c1=O | -19% | -35% | -31% | 40µM* | 29%
CCOc1cc(/C=C2/C(=O)N(c3ccccc3)N=C2C)ccc1OC(=O)c1ccco1 | -29% | 56µM* | 45µM* | ? | -21%
CCN(CC)S(=O)(=O)c1ccc(C(=O)NCc2nnc(SCC(=O)OC)n2C)cc1 | 0% | -1% | 7% | 5% | 23%
CCCCC(=O)NC(c1ccc(Cl)cc1)c1ccc2cccnc2c1O (stereo not given) | / | 56µM* | / | / | 12%
CC(Oc1ccccc1Cl)C(=O)Nc1ccc(S(=O)(=O)N2CCN(C)CC2)cc1 (stereo not given) | / | 50µM* | / | / | -16%[57 µM]
CSc1ccccc1NC(=O)CN(C)CC(=O)Nc1ccccc1N1CCOCC1 | / | -15% | -2% | 87%[59 µM] | 25%
SMILES | L3MBTL1 block | JMJD2A Tudor inh | BAZ2B block | G9a inh | HP1b binding inh
CN(C)c1ccc(C(=S)NC2CCCCC2)cc1 | ? | ? | -34% | 5.6µM* | ?
CCn1cc(C(=O)O)c(=O)c2cc(F)c(N3CCN(C(=S)NC(=O)c4ccc(F)cc4)CC3)cc21 | 12% | -19% | ? | / | 42%
O=S(=O)(Nc1ccncc1)c1ccccc1 | -3% | 12%[57.1 µM] | ? | 50µM* | 47%
COc1ccc(C(=O)c2cn(Cc3ccc(F)cc3)c3c(F)cc(F)cc3c2=O)cc1 | / | -9% | 14% | 2%[59 µM] | 55%
COc1ccc(Cn2nnnc2C(c2ccc(N(C)C)cc2)N2CCC(C(N)=O)CC2)cc1 (stereo not given) | -12% | ? | 50µM* | 13µM* | ?
Cc1ccc(CNC(=O)CSc2ncc(S(=O)(=O)c3ccc(C)c(Cl)c3)c(=O)[nH]2)cc1 | / | -8% | -1% | 4%[59 µM] | 14%[57 µM]
C/C=C\C=C/C(=O)Nc1cccc(C2=NOC3(C2)C[C@@H](C(N)=O)N(C(=O)/C=C/C=C\C)C3)c1 (stereo not given in full) | / | 50µM* | 79µM* | ? | ?
Cc1ccc(O)c(C(=O)C=Cc2ccccc2)c1 | / | 40µM* | / | / | ?
Cc1n(CC(O)COCc2ccccc2)c2ccccc2[n+]1C (stereo not given) | 5% | -8% | 56µM* | 17%[59 µM] | 24%
Cc1ccsc1-c1n[nH]c(=S)n1C1CCCCC1 | -3% | 35µM* | -8% | 1.6µM* | ?
O=C(Cn1nc2n(c1=O)-c1ccccc1SC2)N/N=C/c1cccs1 | / | -7% | 0% | 7% | 18%
O=C(CCC1N=C2c3ccccc3N=C(SCC(=O)NCc3ccco3)N2C1=O)NCc1ccco1 (stereo not given) | / | ? | 50µM* | -7%[59 µM] | 34%
C#CCOc1ccc(/C=C2/C(=O)NN(c3ccc(F)cc3)C2=O)cc1OC | / | -23% | -16% | 35µM* | 14%
CC1=NN(c2ccc(Cl)c(C(=O)O)c2)C(=O)/C1=C\c1ccc(-c2ccc(C(=O)O)cc2)o1 | / | ? | 50µM* | 8.9µM* | -15%
CC(C)c1ccc(O)c(N)c1 | 2%[11.4 µM] | -22% | ? | 1.4µM* | 25%
COc1cc(C(=S)N2CCCC2)cc(OC)c1O | / | 2% | -3% | 32µM* | -25%
COc1cc(/C=C2\SC(=S)N(NS(=O)(=O)c3ccc(C)cc3)C2=O)ccc1O | -13% | -1%[11.4 µM] | ? | 25µM* | ?
CC(=O)c1ccc(NC(=O)c2nn(C)c3c2COc2ccccc2-3)cc1 | / | -29% | ? | ? | 3%
CCOC(=O)c1c(-c2cccc([N+](=O)[O-])c2)csc1N | -6% | ? | 50µM* | ? | -24%
O=C(Nc1ccccc1)N1CCCC2(CCN(C(=O)c3cc(C(F)(F)F)cc(C(F)(F)F)c3)CC2)C1 | / | / | / | 1%[12.7 µM] | /
Cc1nnc(N/N=C/c2ccc(-c3ccc(Br)cc3)o2)n1N | -23% | -30% | / | -46% | -14%
CC1(C)Nc2ccc(O)cc2-c2c1ssc2=S | ? | 40µM* | 45µM* | 8.9µM* | 50µM*
O=C(CSc1nc2ccccc2c(=O)[nH]1)c1ccc(O)cc1O | 7% | -8% | 2% | ? | 15%
COc1ccc(C(=O)C2CCCN(C(=O)c3ccc(CSC)o3)C2)cc1F (stereo not given) | / | -32% | -33% | 32µM* | 10%
CC(C)c1ccc(NC2=NCC(=O)N2Cc2cccs2)cc1 | 7% | -5% | ? | ? | 44%

Screening results deposited in PubChem BioAssay by National Center for Advancing Translational Sciences (NCATS).
